The source of these data is PubChem BioAssay (NCATS).

Values joined by “and” are separate entries in the source; they are usually repeats but may differ in a detail not shown here. Equal values may be shown once. Results filed as inconclusive are left out. A structure can be active in one record and inactive in another. Active and inactive are the calls of the source. Calls come from the whole dose curve; as a rule, active = well fitted curve in the direction sought with a large enough effect; inconclusive = small, poorly fitted or top-dose-only effect, or another doubt; inactive = no such curve, though single readings can be large; an effect the other way counts as inactive or inconclusive.
Potency is the fitted concentration of half-maximal effect.

One assay can be described thus: Viability qHTS for spleen associated tyrosine kinase inhibitor (SYKi) drug resistant MV4-11 cells (AID 1963824). Note: nearly all actives have a fitted effect of over 35% in size. To be noted: SYKi-resistant MV4-11 viability, CellTiter-Glo, 72 h; series mostly up to 45 µM; viability, % of control: at the top concentration. In short, it runs like this: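 SYK inhibitor-resistant MV4-11 AML cells, 500 per well, added to predispensed compounds and incubated 72 hr at 37 C, 5% CO2. Viability measured by CellTiter-Glo luminescence after 10 min at room temperature.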
For orientation: In qHTS, concentration-response curves come from the screen itself.
Consider `CN1CCN(C(=O)c2ccc(-c3ccc4c(C=O)c(O)ccc4c3)s2)CC1`, for which the Potency was 14.8 µM (active).
For the compound `CCC(Cc1c(I)cc(I)c(N)c1I)C(=O)O` (stereo not drawn), the “viability, % of control” value was 74% (inactive).
`N#Cc1ccc(C2CCCc3cncn32)cc1` (stereo not drawn): the “viability, % of control” value is 6.8% [at 17.3 µM] (inactive).
As to `CN(C(=O)c1c(O)c2ccccc2n(C)c1=O)c1ccccc1`, the Potency was 11.9 µM (active) and inactive.
The same measure, in the same setting: in the case of `CN(C)C/C=C/C(=O)Nc1cccc(C(=O)Nc2cccc(Nc3ncc(Cl)c(-c4c[nH]c5ccccc45)n3)c2)c1` it was 0.0037 µM (active); in that of `COc1cc2c(cc1O)CCN[C@]21CS[C@@H]2c3c(OC(C)=O)c(C)c4c(c3[C@H](COC1=O)N1[C@@H]2[C@H]2c3c(cc(C)c(OC)c3O)C[C@@H]([C@@H]1O)N2C)OCO4`, 0.0015 µM (active); in that of `COc1cccc2c1C(=O)c1c(O)c3c(c(O)c1C2=O)C[C@@](O)(/C(CO)=N/NC(=O)CCCCCN1C(=O)C=CC1=O)C[C@@H]3O[C@H]1C[C@H](N)[C@H](O)[C@H](C)O1`, 0.186 µM (active).
As for `CC[C@]1(O)CC2CN(CCc3c([nH]c4ccccc34)[C@@](C(=O)OC)(c3cc4c(cc3OC)N(C)[C@H]3[C@@](O)(C(=O)OC)[C@H](OC(C)=O)[C@]5(CC)C=CCN6CC[C@]43[C@@H]65)C2)C1` (stereo partly drawn), the Potency is 65.1 nM (active) and 33.2 nM (active).
For `CCCCC(=O)OCC(=O)[C@]1(O)Cc2c(O)c3c(c(O)c2[C@@H](O[C@H]2C[C@H](NC(=O)C(F)(F)F)[C@H](O)[C@H](C)O2)C1)C(=O)c1c(OC)cccc1C3=O`, the Potency was 0.209 µM (active).
With `Cn1cncc1C(N)(c1ccc(Cl)cc1)c1ccc2c(c1)c(-c1cccc(Cl)c1)cc(=O)n2C` (stereo not drawn), the Potency is 1.86 µM (active).
As to `NCc1ccc(S(N)(=O)=O)cc1`, the “viability, % of control” value is 81.6% (inactive).
The same measure, in the same setting: in the case of `CC(C)NCC(O)COc1cccc2[nH]ccc12` (stereo not drawn) it was 90.6% (inactive).
As to `CN1CCN(c2ccc3nc(-c4cc(C(C)(C)C)c(OCCCC(=O)NCCCN=[N+]=[N-])c(C(C)(C)C)c4)[nH]c3c2)CC1`, the Potency was 5.25 µM (active).
Turning to `C[C@H]1NCc2cc(-c3ccc4c(=O)c(C(=O)O)cn(C5CC5)c4c3OC(F)F)ccc21`, the “viability, % of control” value is 93.6% [at 17.3 µM] (inactive).
Regarding `CN(C)Cc1ccc(S(=O)(=O)n2ccc(/C=C/C(=O)NO)c2)cc1`, the Potency was 2.35 µM (active).
With `Cc1ccc(C(=O)Nc2ccc(CN3CCN(C)CC3)c(C(F)(F)F)c2)cc1C#Cc1cnc2[nH]ncc2c1`, the “viability, % of control” value is 5.56% (inactive).
With `c1ccc(-c2ccc(CNc3nc(-c4ccccn4)nnc3-c3ccccc3)cc2)cc1`, the Potency is 1.03 µM (active).
Take `Nc1c2ccccc2nc2ccccc12`: the Potency is 3.76 µM (active).
Take `Nc1cc(-c2ccncc2)c[nH]c1=O`: the “viability, % of control” value is 107% (inactive).
Consider `Cc1cc(O[C@@H](CCC(F)(F)F)c2ccc(C(=O)NCCC(=O)O)cc2)cc(C)c1-c1ccc(C(C)(C)C)cc1`, for which the Potency was 9.34 µM (active).
On to `Cn1cc(-c2ccc(S(=O)(=O)n3ccc(/C=C/C(=O)Nc4ccccc4N)c3)cc2)cn1`, for which the Potency was 580 nM (active) and 742 nM (active).
For the compound `NS(=O)(=O)c1cc2c(cc1Cl)NC(CC1CCCC1)NS2(=O)=O` (stereo not drawn), the “viability, % of control” value is 121% (inactive).
Regarding `CCS(=O)(=O)Nc1ccc(Oc2ccc(F)cc2F)c(-c2cn(C)c(=O)c3[nH]ccc23)c1`, the Potency is 0.0042 µM (active).
On the same count and under the same terms, for `C[C@H]1COCCN1c1cc(C2(S(=O)(=O)C3CC3)CC2)nc(-c2ccc(NC(=S)NCCO)cc2)n1` the value was 0.0731 µM (active).
Same read-out and setting: in the case of `Cc1ccc(S(=O)(=O)Nc2cc(C(F)(F)F)ccc2C(=O)Nc2nc(-c3ccccc3)cs2)cc1` it was 2.95 µM (active).
With `Cc1ccc2c(Cl)cc(Cl)c(O)c2n1`, the “viability, % of control” value was 94.6% (inactive).
Turning to `CN(C)c1cc(NC(=O)CNC(C)(C)C)c(O)c2c1C[C@H]1C[C@H]3[C@H](N(C)C)C(=O)C(C(N)=O)=C(O)[C@]3(O)C(=O)C1=C2O`, the “viability, % of control” value was 76.2% (inactive).
For the compound `CONC(=O)Nc1ccc(-c2sc3c(c2CN(C)Cc2ccccc2)c(=O)n(-c2ccccc2)c(=O)n3Cc2c(F)cccc2F)cc1`, the Potency was 16.6 µM (active).
The same measure, in the same setting: in the case of `CSc1ccc(C(=O)/C=C/c2cc(C)c(OC(C)(C)C(=O)O)c(C)c2)cc1` it was 4.28 µM (active).
With `NC(=O)C1(N2CCCCC2)CCN(CCCN2c3ccccc3CCc3ccc(Cl)cc32)CC1`, the Potency was 8.41 µM (active).
The same measure, in the same setting: in the case of `COc1cc(N2CCN(C)CC2)ccc1Nc1ncc2c(n1)N(C)c1ccccc1C(=O)N2C` it was 1.86 µM (active); in that of `O=C(O)C[C@H](O)C[C@H](O)/C=C/c1c(C2CC2)nc2ccccc2c1-c1ccc(F)cc1`, 164 nM (active) and 235 nM (active).
In the case of `CNCc1ccccc1`, the “viability, % of control” value was 89.5% (inactive).

The nature of the next assay: Cellular viability qHTS for adrenocortical cancer (ACC) cell line SW-13 (AID 1963989).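 For activity (max response): cells grown in serum-free medium with ITS supplement; % is set by controls: 0 for no effect and ±100 for the full control effect.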 Note: nearly all actives have a fitted effect of over 65% in size. The conditions noted are these: SW-13 ACC cells viability, CellTiter-Glo, 48 h; activity (max response): stronger effect = lower value. In short, it runs like this:
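IC50 and maximal-response values come from four-parameter logistic fits of titration data. SW-13 cells in serum-free medium received compounds (up to 46 uM final) for 48 h before CellTiter-Glo luminescence.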
Consider `C[C@@H](Nc1ncnc2[nH]c(-c3ccc(O)cc3)cc12)c1ccccc1`, for which the Potency is 3980 nM (active).
As for `CC(=O)OCC[N+](C)(C)C`, the activity (max response) is 10.9% (inactive).
The same measure, in the same setting: in the case of `CC(NC(CCc1ccccc1)C(=O)O)C(=O)N1C(=O)N(C)CC1C(=O)O` (stereo not drawn) it was 6.3% (inactive); in that of `CN1CC(=O)N2[C@H](c3ccc4c(c3)OCO4)c3[nH]c4ccccc4c3C[C@@H]2C1=O`, 17.1% (inactive) and 13.1% (inactive); in that of `CC(=O)[C@]1(N)Cc2c(O)c3c(c(O)c2[C@@H](O[C@H]2C[C@H](O)[C@H](O)CO2)C1)C(=O)c1ccccc1C3=O`, -6.73% (inactive).
With `O=C(Nc1cc(Oc2cc(F)c(NC(=O)C3(C(=O)Nc4ccc(F)cc4)CC3)cc2F)ccn1)C1CC1`, the activity (max response) was -9.83% (inactive).
As for `CC(C)(Oc1ccc(CCNC(=O)c2ccc(Cl)cc2)cc1)C(=O)O`, the activity (max response) is -0.538% (inactive).
On the same count and under the same terms, in the case of `CN1CCN(C(=O)c2ccc(-c3ccc4c(C=O)c(O)ccc4c3)s2)CC1` it was 9.42% (inactive).
Regarding `CCC(Cc1c(I)cc(I)c(N)c1I)C(=O)O` (stereo not drawn), the activity (max response) was 1.75% (inactive).
Still for that read-out and setting: for `N#Cc1ccc(C2CCCc3cncn32)cc1` (stereo not drawn) the value was -11.9% (inactive); for `CN(C(=O)c1c(O)c2ccccc2n(C)c1=O)c1ccccc1`, 3.23% (inactive) and -16.1% (inactive).
In the case of `CN(C)C/C=C/C(=O)Nc1cccc(C(=O)Nc2cccc(Nc3ncc(Cl)c(-c4c[nH]c5ccccc45)n3)c2)c1`, the Potency was 316 nM (active).
The same measure, in the same setting: in the case of `COc1cc2c(cc1O)CCN[C@]21CS[C@@H]2c3c(OC(C)=O)c(C)c4c(c3[C@H](COC1=O)N1[C@@H]2[C@H]2c3c(cc(C)c(OC)c3O)C[C@@H]([C@@H]1O)N2C)OCO4` it was 3.8 nM (active); in that of `COc1cccc2c1C(=O)c1c(O)c3c(c(O)c1C2=O)C[C@@](O)(/C(CO)=N/NC(=O)CCCCCN1C(=O)C=CC1=O)C[C@@H]3O[C@H]1C[C@H](N)[C@H](O)[C@H](C)O1`, 3550 nM (active).
On to `CC[C@]1(O)CC2CN(CCc3c([nH]c4ccccc34)[C@@](C(=O)OC)(c3cc4c(cc3OC)N(C)[C@H]3[C@@](O)(C(=O)OC)[C@H](OC(C)=O)[C@]5(CC)C=CCN6CC[C@]43[C@@H]65)C2)C1` (stereo partly drawn), for which the Potency was 282 nM (active).
Still for that read-out and setting: in the case of `CCCCC(=O)OCC(=O)[C@]1(O)Cc2c(O)c3c(c(O)c2[C@@H](O[C@H]2C[C@H](NC(=O)C(F)(F)F)[C@H](O)[C@H](C)O2)C1)C(=O)c1c(OC)cccc1C3=O` it was 2820 nM (active); in that of `Cn1cncc1C(N)(c1ccc(Cl)cc1)c1ccc2c(c1)c(-c1cccc(Cl)c1)cc(=O)n2C` (stereo not drawn), 6310 nM (active).
`NCc1ccc(S(N)(=O)=O)cc1`: the activity (max response) was -8.11% (inactive).
In the case of `CC(C)NCC(O)COc1cccc2[nH]ccc12` (stereo not drawn), the activity (max response) was -13.8% (inactive).
Turning to `CN1CCN(c2ccc3nc(-c4cc(C(C)(C)C)c(OCCCC(=O)NCCCN=[N+]=[N-])c(C(C)(C)C)c4)[nH]c3c2)CC1`, the Potency is 3980 nM (active).
For `C[C@H]1NCc2cc(-c3ccc4c(=O)c(C(=O)O)cn(C5CC5)c4c3OC(F)F)ccc21`, the activity (max response) was -8.27% (inactive).
For `CN(C)Cc1ccc(S(=O)(=O)n2ccc(/C=C/C(=O)NO)c2)cc1`, the Potency was 12600 nM (active).
`Cc1ccc(C(=O)Nc2ccc(CN3CCN(C)CC3)c(C(F)(F)F)c2)cc1C#Cc1cnc2[nH]ncc2c1`: the Potency is 1780 nM (active).
On to `c1ccc(-c2ccc(CNc3nc(-c4ccccn4)nnc3-c3ccccc3)cc2)cc1`, for which the Potency is 11200 nM (active).
On to `Nc1c2ccccc2nc2ccccc12`, for which the Potency is 7310 nM (active).
Regarding `Nc1cc(-c2ccncc2)c[nH]c1=O`, the activity (max response) is 2.68% (inactive).
In the case of `Cc1cc(O[C@@H](CCC(F)(F)F)c2ccc(C(=O)NCCC(=O)O)cc2)cc(C)c1-c1ccc(C(C)(C)C)cc1`, the Potency is 25100 nM (active).
As to `Cn1cc(-c2ccc(S(=O)(=O)n3ccc(/C=C/C(=O)Nc4ccccc4N)c3)cc2)cn1`, the Potency is 794 nM (active).
In the case of `NS(=O)(=O)c1cc2c(cc1Cl)NC(CC1CCCC1)NS2(=O)=O` (stereo not drawn), the activity (max response) is 10.5% (inactive).
In the case of `CCS(=O)(=O)Nc1ccc(Oc2ccc(F)cc2F)c(-c2cn(C)c(=O)c3[nH]ccc23)c1`, the Potency was 2000 nM (active).
The same measure, in the same setting: for `C[C@H]1COCCN1c1cc(C2(S(=O)(=O)C3CC3)CC2)nc(-c2ccc(NC(=S)NCCO)cc2)n1` the value was 316 nM (active); for `Cc1ccc(S(=O)(=O)Nc2cc(C(F)(F)F)ccc2C(=O)Nc2nc(-c3ccccc3)cs2)cc1`, 2240 nM (active).
Take `Cc1ccc2c(Cl)cc(Cl)c(O)c2n1`: the activity (max response) is 9.37% (inactive).
Same read-out and setting: in the case of `CN(C)c1cc(NC(=O)CNC(C)(C)C)c(O)c2c1C[C@H]1C[C@H]3[C@H](N(C)C)C(=O)C(C(N)=O)=C(O)[C@]3(O)C(=O)C1=C2O` it was -8.31% (inactive); in that of `CONC(=O)Nc1ccc(-c2sc3c(c2CN(C)Cc2ccccc2)c(=O)n(-c2ccccc2)c(=O)n3Cc2c(F)cccc2F)cc1`, -8.17% (inactive).
For the compound `CSc1ccc(C(=O)/C=C/c2cc(C)c(OC(C)(C)C(=O)O)c(C)c2)cc1`, the Potency is 35500 nM (active).
Same read-out and setting: for `NC(=O)C1(N2CCCCC2)CCN(CCCN2c3ccccc3CCc3ccc(Cl)cc32)CC1` the value was 20600 nM (active).
On the same count and under the same terms, for `COc1cc(N2CCN(C)CC2)ccc1Nc1ncc2c(n1)N(C)c1ccccc1C(=O)N2C` the value was 15800 nM (active); for `O=C(O)C[C@H](O)C[C@H](O)/C=C/c1c(C2CC2)nc2ccccc2c1-c1ccc(F)cc1`, 3160 nM (active).
As to `CNCc1ccccc1`, the activity (max response) is 8.2% (inactive).
